Among all 5,500 compounds or so, about 2,000 (36%) were called active. About 18% were inconclusive and are not listed. Cut-off read from the data, not from the text of the source: active = normalized growth mostly below about 0.91 (no sharp cut-off); inconclusive = no clear call, values can overlap the other calls; inactive = mostly above about 0.92. Some of the results follow.
Assay: chemical genetic growth profiling, strain panel (AID 1159580);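 note: tested at 20 µM; growth read once vehicle control cultures reached saturation at 30 °C; 1 = growth at the plate median or of vehicle wells; lower values mean less growth of the strain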
Settings: growth OD

Measured: normalized growth

CC(=O)Oc1cc(OC(C)=O)c2c(=O)c(-c3ccccc3)coc2c1
inactive: S. cerevisiae deletion strains, locus YAL013W, strain DEP1, hits give low values 0.995 | S. cerevisiae deletion strains, locus YBR021W, strain FUR4, hits give low values 0.978 | S. cerevisiae deletion strains, locus YBR229C, strain ROT2, hits give low values 1 | S. cerevisiae deletion strains, locus YCL029C, strain bik1, hits give low values 1 | S. cerevisiae deletion strains, locus YDL035C, strain GPR1, hits give low values 0.997 | S. cerevisiae deletion strains, locus YDL074C, strain BRE1, hits give low values 0.989 | S. cerevisiae deletion strains, locus YDL101C, strain DUN1, hits give low values 1.01 | S. cerevisiae deletion strains, locus YDL134C, strain PPH21, hits give low values 1.01 | S. cerevisiae deletion strains, locus YDL185W, strain tfp1, hits give low values 0.998 | S. cerevisiae deletion strains, locus YDL192W, strain arf1, hits give low values 0.993 | S. cerevisiae deletion strains, locus YDR101C, strain arx1, hits give low values 0.982 | S. cerevisiae deletion strains, locus YDR150W, strain NUM1, hits give low values 1.02 | S. cerevisiae deletion strains, locus YDR162C, strain NBP2, hits give low values 1.01 | S. cerevisiae deletion strains, locus YDR318W, strain mcm21, hits give low values 0.982 | S. cerevisiae deletion strains, locus YDR388W, hits give low values 1 | S. cerevisiae deletion strains, locus YDR502C, strain sam2, hits give low values 0.978 | S. cerevisiae deletion strains, locus YEL061C, strain CIN8, hits give low values 1.01 | S. cerevisiae deletion strains, locus YER110C, hits give low values 0.992 | S. cerevisiae deletion strains, locus YER155C, strain BEM2, hits give low values 1.01 | S. cerevisiae deletion strains, locus YER167W, strain BCK2, hits give low values 1.02 | S. cerevisiae deletion strains, locus YGL078C, strain dbp3, hits give low values 0.991 | S. cerevisiae deletion strains, locus YGL086W, strain mad1, hits give low values 1 | S. cerevisiae deletion strains, locus YGL248W, strain PDE1, hits give low values 1.01 | S. cerevisiae deletion strains, locus YGR078C, strain PAC10, hits give low values 1 | S. cerevisiae deletion strains, locus YGR135W, strain pre9, hits give low values 0.985 | S. cerevisiae deletion strains, locus YGR229C, strain SMI1, hits give low values 1.02 | S. cerevisiae deletion strains, locus YGR252W, strain gcn5, hits give low values 0.888 | S. cerevisiae deletion strains, locus YHR030C, strain SLT2, hits give low values 1.01 | S. cerevisiae deletion strains, locus YHR079C, strain IRE1 (second series), hits give low values 0.98 | S. cerevisiae deletion strains, locus YHR094C, strain hxt1, hits give low values 0.988 | S. cerevisiae deletion strains, locus YHR129C, strain ARP1, hits give low values 1 | S. cerevisiae deletion strains, locus YHR200W, strain rpn10, hits give low values 1 | S. cerevisiae deletion strains, locus YIL066C, strain RNR3, hits give low values 1.02 | S. cerevisiae deletion strains, locus YIL073C, strain SPO22, hits give low values 1 | S. cerevisiae deletion strains, locus YIL125W, strain kgd1, hits give low values 0.992 | S. cerevisiae deletion strains, locus YIR030C, strain dcg1, hits give low values 1 | S. cerevisiae deletion strains, locus YJL095W, strain BCK1, hits give low values 1.01 | S. cerevisiae deletion strains, locus YJL134W, strain LCB3, hits give low values 1.01 | S. cerevisiae deletion strains, locus YJL168C, strain set2, hits give low values 1 | S. cerevisiae deletion strains, locus YJL187C, strain SWE1 (second series), hits give low values 1 | S. cerevisiae deletion strains, locus YJR043C, strain POL32, hits give low values 0.987 | S. cerevisiae deletion strains, locus YJR075W, strain HOC1, hits give low values 1.02 | S. cerevisiae deletion strains, locus YKL009W, strain mrt4, hits give low values 1.02 | S. cerevisiae deletion strains, locus YKL068W, hits give low values 0.993 | S. cerevisiae deletion strains, locus YKL085W, strain MDH1 (second series), hits give low values 0.982 | S. cerevisiae deletion strains, locus YKL085W, strain MDH1, hits give low values 0.982 | S. cerevisiae deletion strains, locus YKL190W, strain CNB1, hits give low values 1.03 | S. cerevisiae deletion strains, locus YKR001C, strain vps1, hits give low values 0.944 | S. cerevisiae deletion strains, locus YLR039C, strain RIC1, hits give low values 0.901 | S. cerevisiae deletion strains, locus YLR058C, strain SHM2, hits give low values 1.01 | S. cerevisiae deletion strains, locus YLR102C, strain apc9, hits give low values 1 | S. cerevisiae deletion strains, locus YLR262C, strain YPT6, hits give low values 0.913 | S. cerevisiae deletion strains, locus YLR268W, strain sec22, hits give low values 0.983 | S. cerevisiae deletion strains, locus YLR330W, strain CHS5, hits give low values 1.01 | S. cerevisiae deletion strains, locus YLR342W, strain FKS1 (second series), hits give low values 0.966 | S. cerevisiae deletion strains, locus YLR371W, strain rom2, hits give low values 1 | S. cerevisiae deletion strains, locus YLR418C, strain cdc73, hits give low values 0.891 | S. cerevisiae deletion strains, locus YML016C, strain PPZ1, hits give low values 1.02 | S. cerevisiae deletion strains, locus YML032C, strain rad52, hits give low values 1 | S. cerevisiae deletion strains, locus YML124C, strain tub3, hits give low values 0.995 | S. cerevisiae deletion strains, locus YMR078C, strain ctf18, hits give low values 1 | S. cerevisiae deletion strains, locus YMR223W, strain ubp8, hits give low values 0.992 | S. cerevisiae deletion strains, locus YMR263W, strain SAP30, hits give low values 1 | S. cerevisiae deletion strains, locus YMR307W, strain GAS1, hits give low values 0.858 | S. cerevisiae deletion strains, locus YNL067W, strain RPL9B, hits give low values 1 | S. cerevisiae deletion strains, locus YNL128W, strain TEP1, hits give low values 1.03 | S. cerevisiae deletion strains, locus YNL153C, strain GIM3, hits give low values 1.02 | S. cerevisiae deletion strains, locus YNL233W, strain BNI4, hits give low values 1.02 | S. cerevisiae deletion strains, locus YNL250W, strain rad50, hits give low values 0.974 | S. cerevisiae deletion strains, locus YNL271C, strain bni1, hits give low values 0.991 | S. cerevisiae deletion strains, locus YNL298W, strain CLA4, hits give low values 0.999 | S. cerevisiae deletion strains, locus YNL307C, strain MCK1, hits give low values 0.932 | S. cerevisiae deletion strains, locus YNL322C, strain KRE1, hits give low values 1.01 | S. cerevisiae deletion strains, locus YNR052C, strain pop2, hits give low values 0.989 | S. cerevisiae deletion strains, locus YOL006C, strain TOP1, hits give low values 0.991 | S. cerevisiae deletion strains, locus YOL012C, strain htz1 0.735 | S. cerevisiae deletion strains, locus YOL147C, strain pex11, hits give low values 0.994 | S. cerevisiae deletion strains, locus YOR061W, strain CKA2, hits give low values 1.02 | S. cerevisiae deletion strains, locus YOR069W, strain VPS5, hits give low values 1.01 | S. cerevisiae deletion strains, locus YOR136W, strain idh2, hits give low values 0.997 | S. cerevisiae deletion strains, locus YOR144C, strain elg1, hits give low values 1 | S. cerevisiae deletion strains, locus YOR184W, strain ser1, hits give low values 0.986 | S. cerevisiae deletion strains, locus YOR316C, strain cot1, hits give low values 1 | S. cerevisiae deletion strains, locus YPL055C, strain LGE1, hits give low values 0.991 | S. cerevisiae deletion strains, locus YPL241C, strain CIN2, hits give low values 1.01 | S. cerevisiae deletion strains, locus YPR119W, strain clb2, hits give low values 0.999 | S. cerevisiae deletion strains, locus YPR141C, strain kar3, hits give low values 0.979 | S. cerevisiae deletion strains, locus YPR163C, strain tif3, hits give low values 0.994 | S. cerevisiae deletion strains, locus YPR167C, strain met16, hits give low values 0.996 | S. cerevisiae deletion strains, strain wtn01, hits give low values 0.984 | S. cerevisiae strains, strain wild type, hits give low values 1.01

From PubChem BioAssay AID1159580 (chemical genetic matrix, 2015)
